# High-throughput results deposited in PubChem by several laboratories.
# Compounds with a hit are over-represented: about 4.2% of the library has one in this group of screens.
# Wnt bcat act – Wnt/beta-catenin pathway activation; Wnt/beta-catenin reporter cell assay, activator, plate reader; activation, % at 9.35 µM; 300,000 compounds, 1.2% hits; AID 743398; in the data active = activation above about 30%, passing the limit was not always enough; inconclusive = no clear call, values can overlap the other calls;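 also: 0% = neutral control wells and 100% = positive control wells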
# hgDAF-12 ag – hgDAF-12 agonism, primary luciferase screen; HEK293 GAL4-hgDAF12 UAS-luciferase reporter, agonist luminescence; normalized to butyrate control; activation, % at 6.8 µM; 370,000 compounds, 1.8% hits; AID 687014;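 active = activation above a cutoff set at the mean of all screened compounds plus 3 SD, cut at about 10% in these data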;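 also: 0% = DMSO wells and 100% = sodium butyrate wells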
# esBAF inh – inhibitors of esBAF chromatin remodeling in mouse ES cells. Bmi1-luciferase knock-in reporter, 24 h; 100% = twice the neutral-well signal. reporter increase, % at 12.5 µM. 350,000 compounds, 2% hits. AID 602393; in the data active = activation above about 40%; inconclusive = no clear call, values can overlap the other calls;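 also: 0% = median of the plate's neutral control wells and 100% = double that signal; a rise in the Bmi1 reporter signal indicates esBAF inhibition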
# DAX1 inh – blocks DAX1 repression of SF-1 activated StAR promoter; HEK293T StAR-luciferase reporter, SF-1/DAX-1 repression relief; 370,000 compounds, 1.1% hits; AID 652010; inhibition, % at 6.8 µM;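 active = inhibition above the mean over all tested compounds plus 3 SD, cut at about 3.6% in these data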;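 also: 0% = DAX-1 cells with DMSO and 100% = cells lacking DAX-1 with DMSO; higher inhibition means more luminescence from relief of DAX-1 repression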
# hcDAF-12 act – H. contortus DAF-12 activation, primary screen. HEK293 hcDAF-12 lit1-tk-luc reporter, luminescence; 0% DMSO, 100% Δ7-dafachronic acid. activation, % at 6.8 µM. 370,000 compounds, 1.4% hits. AID 652067;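 active = activation above the mean of all tested compounds plus 3 SD, cut at about 5.5% in these data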;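 also: 100% = response to 3 µM Δ7-dafachronic acid high control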
# ssDAF-12 act – S. stercoralis DAF-12 activation, primary screen | activation, % at 6.8 µM | 370,000 compounds, 1% hits | HEK293 ssDAF-12/GRIP1 lit1-tk-luc reporter, luminescence; % of 3 µM dafachronic acid response;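 active = activation above the mean over all tested compounds plus 3 SD, cut at about 0.9% in these data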;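 also: 0% = DMSO-only wells and 100% = 3 µM delta7-dafachronic acid wells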
# * = called active by the depositor; u = inconclusive; x = no result given.
SMILES,Wnt bcat act,hgDAF-12 ag,esBAF inh,DAX1 inh,hcDAF-12 act,ssDAF-12 act
CC(C)CC#Cc1cnc2c(c1)C(=O)N([C@H](C)CO)C[C@@H](C)[C@@H](CN(C)C(=O)Cc1ccncc1)O2,x,x,3.3,x,x,x
COc1cc(OC)c2c(c1)O/C(=C\c1ccccc1)C2=O,-1.2,8.8,58.3*,0.2,0.9,0.2
COc1ccc(C(=O)N2CCN(c3ccc(C(C)=O)cc3)CC2)cc1S(=O)(=O)N1CCCC1,7.4,-0.4,47.7*,-0.6,-1.5,-1.4
C[C@@H]1CCCCO[C@@H](CN(C)C(=O)Nc2ccccc2)[C@@H](C)CN([C@H](C)CO)C(=O)c2cc(NS(=O)(=O)c3cn(C)cn3)ccc2O1,x,x,-0.5,x,x,x
O=C(C[C@H]1CC[C@@H]2[C@H](COC[C@H](O)CN2Cc2ccc(F)cc2)O1)NCc1ccncn1,x,x,-3.9,x,x,x
C[C@H](CO)N1C[C@H](C)[C@@H](CN(C)C(=O)Nc2ccc3c(c2)OCO3)Oc2ncc(-c3cncnc3)cc2C1=O,x,x,-2.4,x,x,x
Cc1cc(C(=O)Nc2cccnc2)no1,0.1,x,x,x,x,x
O=c1c(O)c(-c2ccc(O)c(O)c2)oc2cc(O)cc(O)c12,2.7,11.8*,24.2,1.5,-2.2,-0.8
CCCn1cnc2cc(NCc3cccc(OC)c3)ccc21,21.3,5.2,52.0*,1.6,-0.2,-0.3
COc1ccc(CN(C)C[C@@H]2Oc3ccc(NC(=O)Nc4ccc(OC)cc4)cc3CC(=O)N([C@@H](C)CO)C[C@@H]2C)cc1,x,x,-0.1,x,x,x
O=C(c1ccc(Cl)cc1)N1CCn2c1nc1ccccc12,2.4,-0.3,49.1*,1.7,-0.5,-1.4
O=C1/C(=C/c2ccco2)CCC1C1CCCC1 (configuration not stated),37.9*,-0.5,17.4,-0.3,-0.2,0.0
Cc1cccc(-n2ncc3c(NCCCn4ccnc4)ncnc32)c1,-2.5,10.3,49.0*,2.1,4.0,-0.5
Cc1ccc2[nH]c(SCC(=O)N3CCOCC3)nc2c1C,x,9.3,29.8,0.5,5.7*,0.3
Cc1cc(C)cc(NC(=O)C(Sc2ncnc3ccccc23)c2ccccc2)c1 (configuration not stated),-1.9,2.1,x,-0.2,6.4*,-0.4
C=Cn1cc[n+](CC(=O)c2cccs2)c1,1.1,1.2,-0.7,-0.2,5.6*,0.4
COc1ccc(NC(=O)Nc2ccc3c(c2)CC(=O)N([C@@H](C)CO)C[C@H](C)[C@H](CN(C)Cc2ccccc2)O3)cc1,x,x,3.8,x,x,x
COCC(=O)N1[C@@H]2Cn3c(ccc(-c4ccccc4)c3=O)[C@H]1[C@@H](C(=O)NCc1ccccn1)[C@@H]2CO,x,x,-5.9,x,x,x
Nc1nc(CSC(=S)N2CCCCC2)nc(Nc2ccccc2)n1,u,6.3,x,0.9,2.1,-1.3
COc1ccc(CNC(=O)C(c2ccncc2)N(C(=O)Cc2cccs2)c2ccc(C)cc2)cc1 (configuration not stated),x,-1.1,129.8*,-0.1,3.6,-0.5
O=C(Cn1cnc2c(oc3ccccc32)c1=O)c1ccccc1,48.5*,5.8,69.6*,1.3,3.2,-0.3
CC(=O)N1CCN(c2ccc(NC(=O)c3cc4ccccc4o3)cc2)CC1,3.1,-0.6,3.7,-0.4,-2.0,-1.8
O=C(COc1ccccc1)c1ccccc1,24.0,2.1,46.3*,0.6,0.4,-1.4
O=C(COc1ccc(Cl)cc1)NNC(=O)c1ccc2c(=O)n3c(nc2c1)CCC3,-0.6,-1.9,-0.9,4.1*,0.0,-0.9
Cc1ccc(C(=O)Nc2ccnc(-c3cccnc3)n2)cc1,0.3,3.4,x,0.5,-1.2,-1.1
SMILES,Wnt bcat act,hgDAF-12 ag,esBAF inh,DAX1 inh,hcDAF-12 act,ssDAF-12 act
O=c1cc(-c2ccccc2)nc2n1Cc1ccccc1-2,x,3.2,9.6,-0.8,1.3,-1.7
Cc1ccc(Cc2c(-c3ccc(Cl)cc3)nc3cc(C)c(Br)c(C)n23)cc1,-2.6,3.2,13.5,4.1*,2.6,1.2*
O=C(NCc1ccccc1)C(c1ccc(-c2ccccc2)cc1)n1c(=O)c(-c2ccco2)nc2ccccc21 (configuration not stated),-8.1,1.9,x,0.0,2.1,1.3*
COc1cccc(/C=N/N2CCN(c3ccccc3OC)CC2)c1,x,4.5,u,1.4,-0.1,-1.3
CO[C@@H]1CN(C)C(=O)c2ccc(NC(=O)Nc3ccc(Cl)cc3)cc2OC[C@H](C)N(C(=O)Nc2c(C)noc2C)C[C@@H]1C,x,x,0.6,x,x,x
Cc1ccc(C(=O)CNc2cc(C)ccc2C)cc1,-2.0,0.7,-1.3,-0.5,0.6,-0.3
COc1ccc(NC(=O)N2CCCCN3[C@H](CO)[C@H](c4ccc(-c5ccccc5F)cc4)[C@@H]3C2)cc1,x,x,-4.5,x,x,x
O=C(Nc1ccc(Cl)cc1)N1C[C@@H]2[C@H](c3ccccc31)[C@H](CO)N2C(=O)c1ccccn1,x,x,22.9,x,x,x
Cc1ccccc1-c1nc2cc(NC(=O)C3CC3)ccc2o1,18.3,11.4*,63.2*,2.3,4.7,0.2
CCC(=O)N1CC[C@@H]2[C@H](CO)Nc3ccc(-c4cccc(C#N)c4)cc3[C@@H]21,x,x,0.1,x,x,x
COc1ccccc1NC(=O)N[C@H]1CC[C@H](CC(=O)N2CCC(Cc3ccccc3)CC2)O[C@H]1CO,x,x,8.5,x,x,x
O=c1c2ccccc2sn1-c1ccc(S(=O)(=O)N2CCCC2)cc1,x,-2.5,16.8,-0.1,-1.1,-1.0
O=C(Nc1cccc(-c2nc3cccnc3s2)c1)c1ccco1,7.5,3.1,36.3,-0.7,-1.4,-1.6
Cc1nc(Nc2ccccc2)sc1C(=O)c1ccccc1,42.3*,5.9,x,-0.1,0.1,-1.5
C/C(CCc1ccc2c(c1)OCO2)=N\NC(=O)c1ccccc1,1.1,11.0*,x,0.1,2.4,2.5*
CSc1ccc(CN(C)C(=O)c2cc3ccccc3o2)cc1,-1.2,-1.4,57.5*,-0.1,1.1,-1.5
COc1ccc(-c2csc(Nc3ncccc3C)n2)cc1OC,3.4,4.8,86.7*,0.3,0.5,-1.3
CC(=O)Nc1ccc(N2C(=O)CC(Sc3nc4ccccc4s3)C2=O)cc1 (configuration not stated),-1.7,-1.4,14.7,-0.4,0.6,3.9*
CC1=C(C(=O)Nc2ccccn2)C(c2ccccc2)n2ncnc2N1 (configuration not stated),-2.1,5.0,11.3,0.5,3.5,0.0
Brc1cccc(OCCCCn2cncn2)c1,0.5,-2.5,0.9,0.2,2.0,-1.2
N#Cc1ccc(S(=O)(=O)N2CCCc3nc(-c4ccc(F)cc4)ccc32)cc1,-3.3,0.3,x,-0.3,4.0,1.7*
c1ccc(-c2cc(N3CCCCCC3)n[nH]2)cc1,x,2.8,57.7*,0.2,-1.2,-1.2
COCC(=O)Nc1ccc2c(c1)[C@H]1C[C@H](CC(=O)NCc3ccc(Cl)cc3)O[C@H](CO)[C@H]1O2,x,x,-1.9,x,x,x
COc1cc2c(cc1OC)CN(C1CCCN(Cc3cccc(C(C)=O)c3)C1)CC2 (configuration not stated),-1.0,-0.2,-6.2,-0.5,-0.1,-0.8
CCOc1ccc(/C=C/C(=O)c2ccccc2)cc1,u,8.3,u,1.6,6.2*,-0.2
